In all, about 52,000 compounds went through this assay and about 4,300 (8.3%) were called active. No stated cut-off is given here; in the data, active means survival mostly below about 52% (no sharp cut-off); inactive means mostly above about 56%. What follows is part of a selection rich in actives, with near analogues and random picks from the rest.

This assay concerns DeltatarO mutant. Put plainly: growth inhibition of S. aureus wild type versus tarO mutant, primary screen, teichoic acid synthesis inhibitors, RN4220, OD600 (AID 463173). The following applies: OD600, 18 h, hits give low values, screened at 18.75 µg/mL (by protocol).
For `Cn1c(=O)n(CCc2ccccc2)c(=O)c2c1nc1n2CCN1c1ccc(Cl)cc1`, the survival was 76% (inactive). Then `Cc1cccn2c(=O)cc(CSc3nnc(NC(=O)COc4ccc(F)cc4)s3)nc12`, with -2% (active); and `CC(C)S(=O)(=O)c1oc(-c2ccc(F)cc2)nc1S(=O)(=O)c1ccc(F)cc1`, with 22% (active); and `O=C(CSc1ccc(-c2cccs2)nn1)Nc1ccccc1`, with 76% (inactive). `CCCCNc1nc2c(-c3cccc(C)c3)nnn2c2ccccc12`: the survival is 98% (inactive).

Regarding `Cc1cc(C)nc(-n2nc(C)c3c2N(C)C(=O)CC3c2ccc(Cl)cc2)n1` (stereo unspecified), the survival was 73% (inactive).

With `Cc1nc2cc(-c3ccccc3)nn2c(C)c1CCC(=O)N1CCN(c2ccccc2)CC1`, the survival was 56% (inactive). Then `COc1cccc(CNC(=O)CN2C(=O)N(c3ccc(C)cc3C)S(=O)(=O)c3ccccc32)c1OC`, with 65% (inactive). Consider `CCc1ccc(NC(=O)Cn2c(=O)n(CCC(C)C)c(=O)c3cccnc32)cc1`, for which the survival was 76% (inactive). For the molecule `Cc1ccc(NC(=O)C2CCN(S(=O)(=O)c3cccs3)CC2)cc1`, the survival was 40% (active).

Consider `Oc1ccc(-c2nnc(SCc3ccc(Cl)cc3)o2)cc1`, for which the survival is 89% (inactive). `Cc1cccc(-c2noc(CN(C(C)C)S(=O)(=O)c3ccc(Br)cc3)n2)c1`: the survival was 45% (active). In the case of `COc1ccc(NC(=O)CSc2nnc(-c3ccncc3)n2-c2ccccc2)cc1`, the survival was 77% (inactive). To `CCOC(=O)c1cc(-c2ccc(F)cc2)n(CCC(=O)Nc2ccccc2OC)c1C` belongs 101% (inactive); to `COc1ccc(COC(=O)C2=C(C)NC3(O)c4ccccc4C(=O)C23O)cc1` (stereo unspecified), 90% (inactive); to `O=C(CCOc1ccccc1)N(Cc1cccnc1)c1nc2c(Cl)cccc2s1`, 80% (inactive). In the case of `CCCCS(=O)(=O)c1oc(-c2cccs2)nc1S(=O)(=O)c1ccccc1`, the survival is -5% (active). To `CCC1CN(C(=O)NCc2ccc(C)cc2)c2cc(C)ccc2O1` (stereo unspecified) belongs 54% (inactive); to `Cn1c(=O)c2c([nH]c(=O)n2Cc2ccc(Cl)cc2Cl)n(C)c1=O`, 42% (active). Then `O=C(CSc1nnc2ccc3ccccc3n12)Nc1ccccc1Cl`, with 76% (inactive); and `Cc1ccc(C(=O)CSc2nc(-c3ccccc3)nc3c2CCCC3)cc1`, with 36% (active). Regarding `COc1ccccc1C(=O)N1CCC(c2noc(-c3ccc(S(=O)(=O)N4CCCC4)cc3)n2)CC1`, the survival was 98% (inactive). Then `COc1cccc(CNC(=O)c2cnc(N3CCCCC3)c3ccccc23)c1`, with 86% (inactive).

Regarding `Fc1ccc(F)c(Nc2c3c(nc4ccc(Cl)cc24)CCC3)c1`, the survival was -18% (active). To `Cc1cc(C)c(Cn2c3ccccc3c3cnn(CC(=O)N4CCCCC4)c(=O)c32)c(C)c1` belongs 126% (inactive); to `CCc1nc2ccccc2n2c(-c3ccccc3)c3c(=O)n(C)c(=O)n(C)c3c12`, 75% (inactive); to `CCC(CC)C(=O)OCc1cc(=O)n2nc(C3CC3)sc2n1`, 62% (inactive). Then `CCCCNC(=O)CCCn1c(=O)c2ccccc2n(Cc2c(C)cc(C)cc2C)c1=O`, with 90% (inactive); and `COc1ccccc1NC(=O)c1ncn(-c2ccccc2)n1`, with 115% (inactive). For the molecule `CCOc1ccc(CCNC(=O)c2nnc(Cc3ccc(Cl)cc3Cl)o2)cc1OCC`, the survival was 83% (inactive). To `COc1cc(OC)c(NC(=O)COc2ccccc2-c2nnc(-c3ccccc3)o2)cc1Cl` belongs 95% (inactive); to `O=S(=O)(c1ccc2nc(N3CCN(c4cccc(Cl)c4)CC3)ccc2c1)N1CCCCC1`, 81% (inactive); to `O=C(Nc1nnc(S(=O)(=O)N2CCCCCC2)s1)c1ccccc1Br`, 43% (active). Then `COc1ccccc1CNC(=O)CSc1ncc(S(=O)(=O)c2ccc(C)c(Cl)c2)c(=O)[nH]1`, with 124% (inactive); and `COc1ccccc1-c1nc(SCC(=O)Nc2ccc(C)c(C)c2)n[nH]1`, with 43% (active). For `Cc1cc(C)cc(N(CC(=O)Nc2c(C)cc(C)cc2C)S(=O)(=O)c2c(C)nn(C)c2C)c1`, the survival was -5% (active). Then `CCC(=O)Oc1c(Sc2ccc(Cl)cc2)c(C)nn1C(C)(C)C`, with 78% (inactive); and `CCOC(=O)c1cnn(Cc2ccccc2)c1N`, with 79% (inactive); and `CC(C)C(NS(=O)(=O)c1ccc2c(c1)oc(=O)n2C)C(=O)NCCc1ccccc1` (stereo unspecified), with 89% (inactive). Then `COc1ccc(Cl)cc1NC(=O)NCc1noc2ccccc12`, with 35% (inactive); and `COc1ccccc1N1CCN(S(=O)(=O)c2c(C)sc3ncn(CC(=O)Nc4ccc(C)cc4Br)c(=O)c23)CC1`, with 73% (inactive); and `Cc1ccc(-n2nc3c(=O)n(CCCC(=O)NCCc4ccccc4Cl)nc(C)c3c2C)cc1`, with 91% (inactive).

With `Cc1cccc(N2CCN(S(=O)(=O)c3ccc4c(c3)CC(=O)N4C)CC2)c1C`, the survival is 129% (inactive). Then `Fc1ccc(-c2cc(-c3nc(-c4cccc(Cl)c4)no3)[nH]n2)cc1`, with 88% (inactive); and `COc1ccc(Nc2nc3c(S(=O)(=O)c4ccccc4)nnn3c3ccc(Cl)cc23)cc1OC`, with 117% (inactive). Then `CCc1ccc(CNC(=O)c2cnc(N3CCCCC3)c3ccccc23)cc1`, with 94% (inactive).

For the molecule `CSc1ncc(Cl)c(C(=O)Nc2nc3ccc(F)cc3s2)n1`, the survival is 98% (inactive). To `CCc1cccc(NC(=O)CN2C(=O)COc3ccc(S(=O)(=O)Nc4ccccc4)cc32)c1` belongs 82% (inactive).

Consider `COC(=O)C(C)Oc1ccc(N2C(=O)c3ccccc3C2=O)cc1` (stereo unspecified), for which the survival is 75% (inactive). To `COc1cccc(OCc2nc3ccccc3n2Cc2ccccc2C)c1` belongs 75% (inactive); to `O=C1CN=C(Nc2ccccc2Cl)N1Cc1ccccc1`, 110% (inactive); to `Cc1nn(-c2ccccc2)c2sc(C(=O)N(CC(=O)NC3CCCC3)C3CC3)cc12`, 78% (inactive).

As for `O=C(CSc1nnc(-c2cccc(Cl)c2)o1)N1CCc2ccccc21`, the survival was 85% (inactive). Then `CCOc1ccc(-n2ccnc2SCC(=O)Nc2ccc3c(c2)OCO3)cc1`, with 81% (inactive); and `COc1ccc(Cn2c(=O)sc3ccccc32)cc1`, with 74% (inactive); and `COc1ccc(-c2onc(C)c2C)cc1S(=O)(=O)NCCc1ccccc1`, with 90% (inactive). Then `Cc1sc2ncn(CC(=O)N3CCN(c4cccc(Cl)c4)CC3)c(=O)c2c1S(=O)(=O)N1CCC(C)CC1`, with 149% (inactive); and `COc1cccc(CSc2nc3cc(OC)c(OC)cc3c3nc(CCn4nc(C)cc4C)nn23)c1`, with 60% (active); and `CCCCOc1cccc(C(=O)Nc2sc3c(c2C(=O)OCC)CCCC3)c1`, with 53% (inactive).

Consider `CC(C)Sc1ncc(Cl)c(C(=O)Nc2nnc(C(C)C)s2)n1`, for which the survival was 69% (inactive).

Take `COCCCN1C(=O)c2[nH]nc(-c3cc(C)ccc3O)c2C1c1ccc(F)cc1` (stereo unspecified): the survival is 66% (inactive). For the molecule `Cc1cc(-c2ccc(S(=O)(=O)Nc3cccc(Cl)c3C)cc2)on1`, the survival is 94% (inactive). For `COC(=O)c1c(NC(=O)CCCOc2ccc(C(C)(C)C)cc2)sc2c1C(C(=O)OC)CC2` (stereo unspecified), the survival was 3% (active).

With `CCn1cc2nc(SCc3c(F)cccc3Cl)n(CCc3ccccc3)c(=O)c2n1`, the survival is 52% (active). Then `N#Cc1ccc(OC(=O)c2cc(-c3ccc4c(c3)OCCO4)on2)cc1`, with 117% (inactive).

For the molecule `CC1CCN(S(=O)(=O)c2ccccc2)CC1`, the survival is 104% (inactive).

Take `Cc1cc(N)c(O)cc1C`: the survival is 61% (inactive). Then `CCOC(=O)c1c(NC(=O)c2cc(-c3ccc(Br)cc3)on2)sc(C)c1C`, with 166% (inactive); and `CCOC(=O)C1CCN(S(=O)(=O)c2cc3c4c(c2)CC(=O)N4CCC3)CC1`, with 83% (inactive). For the molecule `CCC(C)c1ccc(OCC(=O)Nc2cccc3ccc(C)nc23)cc1` (stereo unspecified), the survival was -3% (active). Then `COc1ccc(C(=O)NCc2nc(-c3cccc(C)c3)no2)cc1OC`, with 98% (inactive); and `Cc1oc(-c2ccc(C(=O)Nc3ccccc3F)cc2)nc1COc1ccccc1`, with 94% (inactive); and `CN(C)c1ccc(C(=O)NC2CCSC2=O)cc1` (stereo unspecified), with 66% (inactive).

Regarding `Cc1ccc(NC(=O)CCC(=O)N2Cc3ccccc3Oc3ncccc32)cc1Cl`, the survival is 83% (inactive).

Turning to `Cc1coc2c(C)c3oc(=O)c(CCC(=O)N4CCCCC4)c(C)c3cc12`, the survival was 44% (active). To `Cc1oc(-c2ccccc2F)nc1CS(=O)(=O)CC(=O)N1CCN(c2cccc(C(F)(F)F)c2)CC1` belongs 78% (inactive); to `Cc1ccc(-n2c3c(cc(-c4nc(-c5ccc(Cl)cc5)cs4)c2=O)C(=O)CC(C)(C)C3)cc1`, 79% (inactive); to `O=C(O)CCOc1ccc2c(c1)OCCO2`, 82% (inactive). Take `CC1=C(C(=O)Nc2ccccc2C)C(c2cccnc2)n2nc(SCc3ccccc3F)nc2N1` (stereo unspecified): the survival was 60% (inactive). As for `O=C(c1ccccc1)N1c2nc(-c3ccco3)nn2C2(CCCCC2)[C@@H]2CCCC[C@@H]21`, the survival is 62% (inactive).

For the molecule `CC(=O)Nc1cc2c(cc1C(=O)c1ccccc1)OCCO2`, the survival was 108% (inactive). Then `Cc1cc2c(cc1S(=O)(=O)CCC(=O)N1CCC(C)CC1)OCC(=O)N2`, with 102% (inactive); and `CCCCN(Cc1ccccc1)C(=O)CN(C)S(=O)(=O)c1ccc2c(c1)c(=O)n(C)c(=O)n2C`, with 128% (inactive). To `CC(C)(C)C1CCc2oc3ccc(NS(=O)(=O)c4ccc(C(=O)O)cc4)cc3c2C1` (stereo unspecified) belongs 16% (active); to `CC(C)Oc1ccccc1-c1nc(SCC(=O)c2ccc(F)cc2)n[nH]1`, 40% (active). For the molecule `CCCCCN1C(C(=O)c2ccccc2)=C(NC(=O)c2ccc(OC)cc2)c2ccccc2S1(=O)=O`, the survival is 57% (inactive).
